# According to the supplement of paper PMC6555819:
# Columns and labels:
# Experiment in all cases: PBM binding z-score (relative to random genomic background probes); higher = stronger binding; sequences stand for … in GC…GCGATTGACAGCGTAGAATGAAGG
# [1] = system: FXR:RXRa (NR concentration 270 nM, RXRa partner concentration 90 nM)
# Summary of the method: (§1)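 Ligand-free nuclear receptor dimers were bound for 1 h to custom Agilent 4×180K protein-binding microarrays. Detection used antibodies against each partner (one per run). Binding z-scores rest on regression-normalized fluorescence, with random background probes as the reference.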
# [2] = system: LXRa:RXRa (NR concentration 270 nM, RXRa partner concentration 90 nM)
# Summary of the method: as §1
# [3] = system: LXRa homodimer (NR concentration 270 nM)
# Summary of the method: as §1
# [4] = system: LXRb:RXRa (NR concentration 270 nM, RXRa partner concentration 90 nM)
# Summary of the method: as §1
# [5] = system: LXRb homodimer (NR concentration 270 nM)
# Summary of the method: as §1
# [6] = system: PPARa:RXRa (NR concentration 270 nM, RXRa partner concentration 90 nM)
# Summary of the method: as §1
# [7] = system: PPARg:RXRa (NR concentration 180 nM, RXRa partner concentration 90 nM)
# Summary of the method: as §1
# [8] = system: PPARg:RXRa 270nM:90nM, anti-RXR (NR concentration 270 nM, RXRa partner concentration 90 nM)
# Summary of the method: as §1
# [9] = system: PPARg:RXRa 30nM:10nM, anti-RXR (NR concentration 30 nM, RXRa partner concentration 10 nM)
# Summary of the method: as §1
# [10] = system: PPARg:RXRa 90nM:30nM, anti-RXR (NR concentration 90 nM, RXRa partner concentration 30 nM)
# Summary of the method: as §1
# [11] = system: PPARg:RXRa DBDmut IVT, anti-RXR (DBD mutation: RXRa K156A/R161A, NR concentration 270 nM, RXRa partner concentration 90 nM)
# Summary of the method: as §1
# [12] = system: PPARg:RXRa IVT, anti-PPARg (NR concentration 270 nM, RXRa partner concentration 90 nM)
# Summary of the method: as §1
# [13] = system: PPARg DBDmut:RXRa IVT, anti-PPARg (DBD mutation: PPARg1 K132A/R137A, NR concentration 270 nM, RXRa partner concentration 90 nM)
# Summary of the method: as §1
# [14] = system: PPARg DBDmut IVT, anti-PPARg (DBD mutation: PPARg1 K132A/R137A, NR concentration 270 nM)
# Summary of the method: as §1
# [15] = system: PPARg homodimer (NR concentration 180 nM)
# Summary of the method: as §1
# [16] = system: PXR:RXRa (NR concentration 270 nM, RXRa partner concentration 90 nM)
# Summary of the method: as §1
# [17] = system: PXR homodimer (NR concentration 270 nM)
# Summary of the method: as §1
# [18] = system: RARa:RXR (NR concentration 270 nM, RXRa partner concentration 90 nM)
# Summary of the method: as §1
# [19] = system: RARa homodimer (NR concentration 270 nM)
# Summary of the method: as §1
# [20] = system: RARb:RXRa (NR concentration 270 nM, RXRa partner concentration 90 nM)
# Summary of the method: as §1
Sequence,PBM binding z-score [1],PBM binding z-score [2],PBM binding z-score [3],PBM binding z-score [4],PBM binding z-score [5],PBM binding z-score [6],PBM binding z-score [7],PBM binding z-score [8],PBM binding z-score [9],PBM binding z-score [10],PBM binding z-score [11],PBM binding z-score [12],PBM binding z-score [13],PBM binding z-score [14],PBM binding z-score [15],PBM binding z-score [16],PBM binding z-score [17],PBM binding z-score [18],PBM binding z-score [19],PBM binding z-score [20]
TATACAGGGTCAAAGGCCGGAGTACGAATGTCGA,6.93,6.1,2.37,4.53,2.31,6.26,7.67,6.73,4.47,6.51,2.46,4.9,2.77,1.88,2.2,3.97,0.381,5.47,1.43,4.27
CTCGAAAGGTCTGTTGAGGTGAGTATACGGATAA,0.57,-0.177,-0.581,-0.275,-0.339,0.697,-0.00878,0.182,-0.0313,0.242,-0.464,0.358,0.678,0.237,0.0956,0.48,-0.39,1.61,-0.325,1.47
GATACAGGGTCAGCTAGAAGCCAGAGTATGGAAA,4.4,2.38,-0.483,2.13,-0.479,4.45,3.76,3.04,1.33,1.83,1.32,2.21,-0.0163,-0.227,2.08,1.64,0.0123,2.84,-0.0258,3.78
TCTAGTAGGTTACCAATGGGGCATTCAGCTTTCT,0.412,1.74,-0.049,1.37,0.0938,2.14,2.38,2.93,3.2,2.81,5.22,5.27,0.435,0.135,0.405,0.365,-0.176,0.372,5.32e-05,1.26
CCCTACGGGTCAAGGTTATAGCACGGGTGGTACG,5.27,3.4,0.278,2.78,-0.151,4.7,3.55,4.19,1.1,2.75,-0.17,2.06,-0.206,-1.06,2.1,3.35,0.417,4.27,1.19,4.07
ACTAGTTGGTCATCTGAGGTCACACACAATTCGG,3.47,5.26,5.1,4.09,1.65,3.98,2.52,2.62,1.13,2.05,2.52,3.08,1.2,0.851,3.6,5.61,2.26,4.86,1.05,3.69
ATATGTAGGTTAAGGGTCATTCTGGTTGGTTCGC,5.42,4.75,3.48,4.51,1.56,6.65,11.4,9.66,10.5,11.5,7.57,7.51,2.31,1.76,4.67,4.85,1.04,5.63,2.03,3.56
TGAATGAGATTATAAGATCAGGGAACGTTGCAAA,-0.81,-0.599,-0.661,-0.508,-0.369,-0.202,0.324,0.0746,0.527,0.406,-1.28,-0.236,0.555,0.576,-1.31,-0.518,-0.193,-0.548,0.0948,-1.13
